Laboratory results: PubChem BioAssay AID588726 (The Scripps Research Institute Molecular Screening Center, 2011)
The campaign covered roughly 360,000 compounds. About 8,200 (2.3%) were called active. The sample holds actives, similar compounds and a random draw of the others, so the mix is not that of the screen. Values without a mark were called inactive. Cut-off read from the data, not from the text of the source: active = inhibition above about 27%; inactive = the rest.

Molecular target: Fructose-bisphosphate aldolase (Mycobacterium tuberculosis (strain ATCC 25618 / H37Rv)) (UniProt P9WQA3)
Sequence (P9WQA3 whole entry, looked up): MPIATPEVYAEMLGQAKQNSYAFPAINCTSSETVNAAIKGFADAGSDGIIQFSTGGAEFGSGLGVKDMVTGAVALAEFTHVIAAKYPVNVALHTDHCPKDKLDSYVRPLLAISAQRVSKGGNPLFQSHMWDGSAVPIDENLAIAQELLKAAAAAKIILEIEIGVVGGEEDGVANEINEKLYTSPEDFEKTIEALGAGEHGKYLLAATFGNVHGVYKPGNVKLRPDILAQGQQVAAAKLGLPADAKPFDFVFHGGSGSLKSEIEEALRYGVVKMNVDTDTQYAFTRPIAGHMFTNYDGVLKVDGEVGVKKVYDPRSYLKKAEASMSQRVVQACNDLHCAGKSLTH
Assay: Mtb FBA enzyme inhibitors, primary screen, biochemical, fluorescence, strain H37Rv (AID 588726);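 note: 0% = vehicle and 100% = reference inhibitor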
Settings: purified M. tuberculosis FBA, fluorescence read-out, at 1 µM, stronger effect = higher value

Row | SMILES | inhibition
1 | CC(C)C(OC(=O)c1cccs1)C(=O)NC1CCCCC1 (stereo not given) | 3.33%
2 | CC(=O)NC12CC3CC(C1)CC(C(=O)N1CCN(S(=O)(=O)c4cccs4)CC1)(C3)C2 | -0.81%
3 | COc1ccc(CCNC(=O)CSc2nc(C)nc3c2oc2ccccc23)cc1OC | 0.84%
4 | O=[N+]([O-])c1cccc(C=NN=Cc2ccccc2O)c1 | 1.54%
5 | Cc1nonc1OCCn1nnnc1N | -0.1%
6 | CC(=O)NS(=O)(=O)c1ccc(NC(=O)/C=C/c2ccccc2Cl)cc1 | 6.43%
7 | O=C(CCCCCn1c(=S)[nH]c2ccsc2c1=O)NC1CCCCC1 | 3.56%
8 | OC(Cn1c2ccccc2c2ccccc21)C[n+]1ccccc1 (stereo not given) | -1.64%
9 | COc1cccc(NC(=O)c2cc(S(=O)(=O)N3CCc4ccccc43)cn2C)c1 | -0.54%
10 | CCCS(=O)(=O)N1CCN(C(=O)c2cccs2)CC1 | 3.16%
11 | Cc1cc(C)c(-c2c(O)c3ccccc3n(C)c2=O)c(C)c1 | 62.7% (active)
12 | CS(=O)(=O)N(CC(=O)N1CCOCC1)c1ccc2c3c(cccc13)CC2 | 9.05%
13 | COc1ccc2oc(C(=O)NCc3ccco3)c(C)c2c1 | 25.3%
14 | Cc1c(OC(C)C(=O)N[C@@H](Cc2ccccc2)C(=O)O)ccc2c3c(c(=O)oc12)CCCC3 (stereo not given in full) | 57.5% (active)
15 | Cn1c(C(=O)NCCN2CCc3ccccc3C2)cc2c(=O)[nH]c3ccccc3c21 | 5.1%
16 | O=C1OCC2=C1C(c1ccccc1)CC(=O)N2c1cccc(F)c1 (stereo not given) | -3.03%
17 | COc1ccc(C2c3c(C)nn(-c4ccccc4)c3NC(=O)N2c2ccccc2)cc1 (stereo not given) | -0.42%
18 | O=C(OCC(=O)N1CCCC1=O)c1cc(S(=O)(=O)N2CCOCC2)ccc1Cl | -0.38%
19 | COCCCNC(=O)CCc1nc2cccnc2n1Cc1ccc(OC)cc1 | -2.9%
20 | CCN(C(=O)COC(=O)c1c(C)nn(-c2ccccc2)c1Cl)c1c(N)n(Cc2ccccc2)c(=O)[nH]c1=O | -2.12%
21 | CCOC(=O)c1sc(/N=C/Nc2nc(C)c(C(=O)OCC)s2)nc1C | 2.19%
22 | CCOc1cc(C2C(C(=O)OC)=CN(C3CCCC3)C=C2C(=O)OC)cc(Br)c1O | 9.72%
23 | COc1cc(C2OC(c3cc(OC)c(OC)c(OC)c3)C(C)C2C)cc(OC)c1OC (stereo not given) | -1.3%
24 | O=C(NCCO)c1cccc(-c2cccc3nccn23)c1 | 10.8%
25 | CC1(C)CN(c2ccc(-c3ccnc4ncnn34)cc2)C1=O | 809% [above what the read-out allows, likely interference] (active)
26 | Cc1cc(C)cc(Oc2c(C(F)(F)F)oc3cc(OCC(=O)O)ccc3c2=O)c1 | -1.51%
27 | CC(C)c1ccc(N(C(=O)c2ccco2)C(C(=O)NC2CCCC2)c2cccnc2)cc1 (stereo not given) | -3.97%
28 | CN(CCOc1ccccc1)Cc1nc2cc(Cl)ccc2c(=O)[nH]1 | 7.42%

Row | SMILES | inhibition
29 | N#CC1(C#N)C(C(=O)C23CC4CC(CC(C4)C2)C3)C12CCOCC2 (stereo not given) | 1.25%
30 | Cc1ccccc1NC(=O)NC1(C(=O)N2CCCC2)CCCCC1 | -0.74%
31 | COc1cc2c(-c3ccc4c(c3)OCO4)c(-c3ccsc3)oc(=O)c2cc1OC | 2.51%
32 | COc1ccccc1C(=O)COC(=O)CNS(=O)(=O)c1ccc(NC(C)=O)cc1 | 0.46%
33 | CCOC(=O)c1nn(-c2ccccc2F)c2nc(Nc3ccccc3)cc(=O)n12 | -2.45%
34 | O=C(O)C1CCCCC1C(=O)N1CCN(S(=O)(=O)c2ccc(F)cc2)CC1 (stereo not given) | -1.39%
35 | CC(=O)Oc1cc2c(C(=O)NCCN3CCOCC3)c(C)oc2c2ccccc12 | 0.36%
36 | CC(C)(C)OC(=O)C[C@@H]1C/C=C\C[C@H](CC(=O)N[C@@H](CO)Cc2ccccc2)C(=O)N[C@H](Cc2ccccc2)COC1=O | 3.41%
37 | CCc1nc2ccc(C(=O)N3CCN(c4cccc(Cl)c4)CC3)cc2nc1CC | -5.44%
38 | COc1ccc(C(=O)OCC(=O)Nc2ccc3[nH]c(=O)[nH]c3c2)c(OC)c1OC | 5.97%
39 | Cc1cc(=O)n2[nH]c(-c3cccc(Cl)c3)cc2n1 | 32.4% (active)
40 | COC(=O)COc1ccc2c(=O)c(Oc3ccccc3Br)coc2c1 | -0.49%
41 | CCOc1c2ccc(C(=O)NCc3ccc4c(c3)OCO4)cc2nn1C | 50.2% (active)
42 | C=CCn1c(N)c(S(=O)(=O)c2cccs2)c2nc3ccccc3nc21 | 163% (active)
43 | Cc1ccc(CN2CCC(N3CCC(C(=O)NCC4CCCO4)CC3)CC2)o1 (stereo not given) | -1.69%
44 | O=[N+]([O-])c1cccc(Nc2c3ccccc3nc3ccccc23)c1 | 122% (active)
45 | CNc1nccc(-c2ccc(Cl)cc2)c1C#N | 30.5% (active)
46 | COc1cccc(NC(=O)[C@H](Cc2c[nH]c3ccccc23)NC(=O)[C@@H]2Cc3ccccc3CN2)c1 | 10.6%
47 | CCc1nc2c(OCC(=O)C(C)(C)C)cccn2c1N(C)C(=O)c1ccccc1F | -0.18%
48 | C[C@H](NC(=O)c1ccccc1Cl)C(=O)OCCOc1cccc(Cl)c1 | 4.6%
49 | CC(=O)N1CCN(S(=O)(=O)c2ccc(C)c([N+](=O)[O-])c2)C1C(C)C (stereo not given) | -1.36%
50 | COc1ccc2nc(-c3ccccn3)ccc2c1 | 77.3% (active)
51 | O=C(Nc1cccnc1)c1noc2c1CCCCC2 | 1.31%
52 | COc1cc2c(cc1OC)C(Nc1ccc(S(N)(=O)=O)cc1)=NC(C)(C)C2 | 0.94%
53 | Cc1c(C)c2ccc(OCC(=O)N3CCC(C(=O)O)CC3)c(C)c2oc1=O | 119% (active)
54 | COc1ccc(-c2[nH]ncc2CN(C)Cc2cc(C)[nH]n2)c(F)c1 | -3.53%
55 | Cc1noc(C)c1-c1ccc2ncnc(NC(C)c3ccco3)c2c1 (stereo not given) | 8.84%
